Test results published in ChEMBL document CHEMBL3988442, “University of Dundee, Small-Polar-MMV Screening Library” (2021).
The whole screen tested about 48,000 compounds, of which about 13,000 (27%) showed an effect of 50% or more. The list shows a part of the results.

Tested on: Wolbachia pipientis
Assay: Anti-Wolbachia Cell-Based Screen
Format: functional
Set-up: scale not given: in the data most compounds retested in dose-response had high values
Conditions: 5 µM

| Compound | Percent Effect [%] |
| --- | --- |
| CC(C)NC(=O)NC[C@@]1(COc2cnccn2)C[C@@H](O)[C@@H](O)C1.Cl | -2.608 |
| CCOC(=O)C1CSCCN1C(=O)c1ccc(-n2nc(C)cc2C)cc1 (stereo not drawn) | 16.86 |
| Cc1cc(=O)[nH]c(-n2nc(C)c(CCC(=O)NCc3cccs3)c2C)n1 | 127.2 |
| CN(C(=O)c1ccc(Cl)cn1)c1ccccc1S(C)(=O)=O | -14.63 |
| Cc1cc(N[C@H]2CCCN(Cc3ccccc3)C2)n2nc(C)cc2n1 | -7.34 |
| CCOc1ccc(C#N)cc1NCC(=O)Nc1cc(F)ccc1F | -5.639 |
| Cc1ccc(=O)n(CC2(O)CCN(Cc3cccs3)CC2)n1 | 102.3 |
| CN1C[C@@H](C(=O)N2CCCOCC2)[C@@]2(CCc3ccccc3C(=O)N2)C1 | -5.089 |
| Cc1nc(CCCNC(=O)c2c(F)cccc2Br)n[nH]1 | 89.06 |
| CC(NC(=O)CNCCn1cccn1)c1ccc2c(c1)OCCO2 (stereo not drawn) | -2.168 |
| CC1CCN(Cc2cnc(S(=O)(=O)CC3CC3)n2CC2CCCO2)CC1 (stereo not drawn) | 3.735 |
| O=C(c1c[nH]nn1)N1CCN(C(c2ccccc2)C(F)(F)F)CC1 (stereo not drawn) | 0.659 |
| c1cnnc(N2CCCC(NCc3nc(-c4cccs4)no3)C2)c1 (stereo not drawn) | -0.05894 |
| Cc1nn(C)c2c(=O)n(CC(=O)NC3CCCCC3)ccc12 | 138.3 |
| O=c1[nH]nc(CCCN2CCOCC2)n1-c1ccc(F)cc1F | 93.86 |
| O=C(Cc1cccs1)N1CCCCC1c1ccn2ccnc2n1 (stereo not drawn) | 83.71 |
| O=C(N1CCOCC1)N1CCc2ncnc(Oc3cccnc3)c2CC1.O=C(O)C(F)(F)F | 0.6158 |
| Cc1nc(N(C)C)nc(N(C)CCc2ccncc2)c1C | 13.66 |
| COc1cc(CNC2CCc3nc(C)nn3C2)cc2c1OCCO2 (stereo not drawn) | 2.484 |
| Cc1ccccc1C(=O)N1C[C@@H]2C[C@@H](C)O[C@@H]2C1 | -6.005 |
| O=C1N(c2cccc(Cl)c2)Cc2nc(=O)n(Cc3cccc(F)c3)n21 | -1.382 |
| O=C(c1cc(F)ccc1F)C1CCN(C(=O)c2ccco2)CC1 | 137.2 |
| c1cc(CN2CCc3cncnc3C2)c2c(c1)OCCO2 | 51.63 |

| Compound | Percent Effect [%] |
| --- | --- |
| O=C(NCCN1CCOCC1)N(Cc1ccoc1)C1CCCCC1 | 0.09271 |
| CN(Cc1ccco1)Cc1ccccc1CNC(=O)c1ccncc1 | 21.51 |
| Cc1cc(C(=O)N2CCOC[C@H](Oc3cccnc3)C2)c(C(F)(F)F)o1 | 3.665 |
| Cn1cc2c(n1)C(CNCc1ccco1)OCC2.O=C(O)C(F)(F)F.O=C(O)C(F)(F)F (stereo not drawn) | 145.8 |
| COc1cccc(CN(C)Cc2cccc(C#N)c2)c1OC | -9.148 |
| CN(Cc1c(F)cccc1Cl)C(=O)c1cnn(CCN2CCOCC2)c1 | -8.866 |
| c1ccn(Cc2nnc3n2CCCN(c2cnccn2)C3)c1 | 100.7 |
| COCCN1CCc2cc(C(=O)O)c(-c3ccoc3)nc2CC1.O=C(O)C(F)(F)F.O=C(O)C(F)(F)F | -9.804 |
| Cc1cc(C)c(CNC(=O)NCC2CCCN2C)c(=O)[nH]1 (stereo not drawn) | -15.32 |
| CC(C)CC(=O)N1CC(=O)c2sc(Nc3ccc(F)cc3F)nc2C1 | 102.3 |
| COc1ccccc1NCC(=O)NCc1cc[nH]n1 | 15.35 |
| CCCC(=O)NCCc1cc(N2CCN(C(C)=O)CC2)nc(C2CC2)n1 | 96.87 |
| O=C(Nc1ccc(-n2cncn2)c(F)c1)C1CCN(C(=O)C2CC2)CC1 | -16.72 |
| Cn1cc(C2CCCN2CCCc2nc(-c3cccs3)no2)cn1 (stereo not drawn) | 7.461 |
| CN(CC(=O)NC(Cc1ccsc1)c1cccnc1)Cc1ccccn1.Cl (stereo not drawn) | 89.62 |
| Cn1cc(C(=O)N[C@@H]2CN(Cc3cccs3)[C@@H]3CCCO[C@@H]32)cn1.O=C(O)C(F)(F)F | -10.01 |
| CC(Cn1ccnc1)NC(=O)C1(c2ccc3c(c2)OCCO3)CCCC1 (stereo not drawn) | 6.008 |
| COc1cccc(CN2CCCC3(CCN(C(CO)CO)C3)C2)c1 (stereo not drawn) | -0.6359 |
| CCc1nccn1C1CCCN(C(=O)c2ccc3c(c2)nnn3C)C1 (stereo not drawn) | 93.39 |
| CN1CCCC(c2nnc3n2CCN(S(=O)(=O)c2ccccc2Cl)C3)C1 (stereo not drawn) | 97.31 |
| CC1c2ncc(CNC(=O)C3CC3)n2CCN1CC1CCC1.O=C(O)C(F)(F)F (stereo not drawn) | 88.49 |
| O=C(NCCN1CCOCC1)NCc1ccccc1-n1cccn1 | 1.937 |
| CC1CCc2nc(O)c(C(=O)NCCc3cccs3)cc2C1 (stereo not drawn) | -7.543 |

| Compound | Percent Effect [%] |
| --- | --- |
| CC(C)Cc1nnc(NCc2ccsc2)o1 | -5.765 |
| CCc1cnc(N)nc1NCCCn1cc(Cl)cn1 | 12.08 |
| CC(=O)NC1CCN(c2cc(C3CCNCC3)nc(C)n2)C1 (stereo not drawn) | -6.629 |
| O=C(NCCOc1ccc(Cl)cc1)N1CCS(=O)(=O)CC1 | 9.107 |
| Cc1cccc(C(=O)Nc2cccc3c2C(=O)NC3)n1 | -5.114 |
| Cc1cnn(CCNCc2cc(=O)n3cc(Cl)ccc3n2)c1 | -2.605 |
| Cc1nc(CN2CCC3(CCN(C(=O)c4ccoc4C)CC3)C2)cs1.O=C(O)C(F)(F)F | 2.621 |
| CC(C)c1nc(CN(C)C(=O)c2cn3ccsc3n2)cs1 | 97.44 |
| O=C(c1cccc(-n2cccn2)c1)N1CCCOC(Cn2cccn2)C1 (stereo not drawn) | 8.514 |
| Cc1ccc(C(C(=O)O)N(C)CCN2CCOCC2)c(F)c1 (stereo not drawn) | -0.2175 |
| Cc1cnn(CCC(=O)NS(=O)(=O)N2CCc3ccccc32)c1 | 5.056 |
| CC(C)c1cc(NCC2(CO)CCC2)ncn1 | -3.782 |
| COc1ccnc(N(C)Cc2ccccc2OC(F)(F)F)n1 | -0.2691 |
| CN(C)C(=O)CNC(=O)CCn1ncc2c(Cl)cccc21 | 7.628 |
| Cc1ccc(N2CCCC3(COCCN(c4ncccn4)C3)C2)nn1.O=C(O)C(F)(F)F (stereo not drawn) | 82.98 |
| COc1ccc(CCNC(=O)Nc2cc(C)nn2C)cc1 | -34.88 |
| O=C(NCc1cc(Br)cs1)Nc1cn[nH]c1 | 79.99 |
| Cc1ncnc2c1CCN(C(=O)c1ccncc1)CC2.O=C(O)C(F)(F)F | -2.654 |
| COc1ccnc(NC(=O)CSCc2cccnc2)c1 | 1.726 |
| CC(C)c1nc(CNc2ccc(N3CCC(CO)CC3)cn2)cs1 | 0.232 |
| CCC(CNC(=O)COC)Oc1cccc(F)c1 (stereo not drawn) | -17.35 |
| CSc1nc(C2CC2)nc(C)c1C(=O)NCc1ccco1 | -1.039 |
